Among the data in ChEMBL document CHEMBL4808148, “HDAC6 screening dataset using tau-based substrate in an enzymatic assay yields selective inhibitors and activators” (2021) are inhibition values, retold here.

Out of some 5,600 compounds screened, about 390 (7%) showed an effect of 50% or more. The full list was thinned out, with strong results kept by preference.

The target in experiment [1] is T1, Protein deacetylase HDAC6 (Homo sapiens) (UniProt Q9UBN7).
T1 sequence (whole entry): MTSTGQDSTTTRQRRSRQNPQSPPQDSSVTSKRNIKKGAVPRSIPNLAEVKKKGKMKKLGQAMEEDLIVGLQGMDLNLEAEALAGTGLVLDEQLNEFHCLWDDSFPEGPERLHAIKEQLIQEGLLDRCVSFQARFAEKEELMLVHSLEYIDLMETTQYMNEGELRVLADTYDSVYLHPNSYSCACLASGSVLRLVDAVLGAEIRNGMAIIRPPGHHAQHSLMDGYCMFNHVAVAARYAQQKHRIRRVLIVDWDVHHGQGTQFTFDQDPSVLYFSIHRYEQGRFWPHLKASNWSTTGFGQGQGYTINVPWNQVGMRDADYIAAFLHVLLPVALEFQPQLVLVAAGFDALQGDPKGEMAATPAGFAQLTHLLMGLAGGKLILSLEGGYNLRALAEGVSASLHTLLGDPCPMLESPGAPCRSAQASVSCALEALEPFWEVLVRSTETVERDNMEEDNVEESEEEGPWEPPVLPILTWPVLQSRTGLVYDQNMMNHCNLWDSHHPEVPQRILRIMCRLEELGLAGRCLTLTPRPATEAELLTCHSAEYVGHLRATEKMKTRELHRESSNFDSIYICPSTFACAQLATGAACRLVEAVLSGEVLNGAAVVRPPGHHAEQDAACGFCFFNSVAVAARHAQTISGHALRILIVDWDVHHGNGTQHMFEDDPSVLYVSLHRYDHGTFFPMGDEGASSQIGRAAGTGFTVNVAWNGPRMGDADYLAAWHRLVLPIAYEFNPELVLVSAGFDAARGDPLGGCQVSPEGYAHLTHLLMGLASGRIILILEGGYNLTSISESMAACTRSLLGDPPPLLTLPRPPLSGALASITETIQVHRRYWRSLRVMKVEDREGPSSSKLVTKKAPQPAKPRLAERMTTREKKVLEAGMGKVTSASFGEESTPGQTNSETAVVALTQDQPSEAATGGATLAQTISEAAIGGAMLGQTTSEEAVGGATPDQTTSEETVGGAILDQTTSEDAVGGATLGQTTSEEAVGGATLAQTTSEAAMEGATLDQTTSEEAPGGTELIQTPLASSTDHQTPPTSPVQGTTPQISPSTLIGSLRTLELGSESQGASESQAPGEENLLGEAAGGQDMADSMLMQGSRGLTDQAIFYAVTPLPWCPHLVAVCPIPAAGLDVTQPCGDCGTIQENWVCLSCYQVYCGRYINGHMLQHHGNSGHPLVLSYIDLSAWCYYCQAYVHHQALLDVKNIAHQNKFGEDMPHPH
The following applies: at 10 µM.

In experiment [2] the target is Protein deacetylase HDAC6 (Homo sapiens) (UniProt Q9UBN7). The following applies: at 10 µM. The source holds these as a separate data set.

For the compound `NCC1CC(=O)N(Cc2ccccc2)C1` (stereo not drawn), the inhibition in experiment [1] was 0.62%.
Same read-out and setting: next, `CS(=O)(=O)CS(=O)(=O)OCCCl`: 9.47%; `Cc1c[nH]c2ncnc(N3CCC(CN)(C(=O)Nc4cccc(OC(=O)N(C)C)c4)CC3)c12`: 25.2%.
Same read-out and setting: next, `COc1cc(NC(=O)c2ccccn2)ccc1Cl`: 101%.
On the same count and under the same terms, next, `C[C@]12CC[C@H]3[C@@H](CCC4=CC(=O)CC[C@@]43C)[C@@H]1CC[C@@H]2C(=O)CO`: 32.2%; `CC(=O)O[C@]1(C(C)=O)CC[C@H]2[C@@H]3C=CC4=CC(=O)CC[C@]4(C)[C@H]3CC[C@@]21C`: 31.5%; `CCOC(=O)C12CC1/C(=N\O)c1ccccc1O2` (stereo not drawn): 38.5%.
In the case of `CCC[C@H](N[C@@H](C)C(=O)N1[C@H](C(=O)O)C[C@@H]2CCCC[C@@H]21)C(=O)O`, in experiment [1], the inhibition was -9.35%.
As for `CC(C)c1cccc2c1OC(C(C)C)C(=S)N2CC(=O)O` (stereo not drawn), the inhibition in experiment [1] was 33%.
On the same count and under the same terms, then `Cc1nc2c(c(=O)[nH]1)CSCC2`, with 36%; and `O=C(Nc1ncc(SCCN2CCCC2)s1)[C@]1(c2ccc(S(=O)(=O)C3CC3)cc2)C[C@H]1C1CCCCC1`, with -4.35%; and `CC(C)(C)c1ccc(-c2nc3ccccc3[nH]2)cc1`, with 105%.
The same measure, in the same setting: then `NC(Cc1ccc(O)cc1)C(=O)O` (racemic), with 12.8%.
As to `CC(C)c1cnn2c(NCc3ccccc3)cc(NCCCCCCN)nc12`, in experiment [1], the inhibition was determined as 61.1%.
The same measure, in the same setting: next, `C=CC(=O)N1CCC[C@@H](n2nc(-c3ccc(Oc4ccccc4)cc3)c3c(N)ncnc32)C1`: 73%; `COC(=O)[C@H](CC(C)C)NC(=O)[C@H](N)CC(C)C`: 10.2%; `CC1(C)OC(=O)C(OCC2CC2)=C1c1ccc(S(C)(=O)=O)cc1`: -6.89%.
Still for that read-out and setting: then `CC(=O)Nc1ccc(C(=O)NC(C)(C)C)cc1`, with 9.15%.
Turning to MONOCTANOIN, CHEMBL6066833, in experiment [2], the inhibition was -5.59%.
Turning to `Oc1ncc(N(CCCl)CCCl)c(O)n1`, in experiment [1], the inhibition worked out at 2.6%.
Same read-out and setting: then `O=C(NCCN1CCC(n2c(=O)[nH]c3ccccc32)CC1)c1cc2cc(F)ccc2[nH]1`, with 22.7%; and `Nc1nc(OCc2ccccc2)c2nc[nH]c2n1`, with 68.9%; and `O=C(Nc1cccc(C(F)(F)F)c1)Nc1ccc(Br)cc1-c1nnn[nH]1`, with -9.24%.
As for `C#CC[C@H](c1nc2cc(Cl)ccc2c(=O)n1Nc1ccccc1)N(CCCN)C(=O)c1cccc(Cl)c1F`, the inhibition in experiment [1] was 11.7%.
With `CC(C)(C)c1ccc(C(=O)Nc2cn3cc(-n4ccnc4)ccc3n2)cc1`, the inhibition in experiment [1] was 101%.
The same measure, in the same setting: then `CC1(C)CCC(C)(C)c2cc(Cn3cccn3)c(/C=C/c3ccc(C(=O)O)cc3)cc21`, with -7.51%.
In the case of `O=C(O)[C@@H](O)[C@@H](O)[C@H](O)[C@@H](O)C(=O)O`, the inhibition in experiment [1] was 1.05%.
Same read-out and setting: then `O/N=C/c1cc[n+](COC[n+]2ccc(/C=N/O)cc2)cc1`, with -4.53%.
Still for that read-out and setting: next, `CC[C@H](C)[C@H]1O[C@]2(C=C[C@@H]1C)C[C@@H]1C[C@@H](C/C=C(\C)[C@@H](O[C@H]3C[C@H](OC)[C@@H](O[C@H]4C[C@H](OC)[C@@H](O)[C@H](C)O4)[C@H](C)O3)[C@@H](C)/C=C/C=C3\CO[C@@H]4[C@H](O)C(C)=C[C@@H](C(=O)O1)[C@]34O)O2`: -4.72%.
For the compound `COC(=O)c1ccc2c(c1)nc(NC(=O)c1ccccc1)n2CCCc1ccccc1`, in experiment [1], the inhibition is -9.35%.
On to `O=C(Nc1ccccc1C(=O)Nc1ccc(CCO)cc1)c1ccc([N+](=O)[O-])cc1`, for which the inhibition in experiment [1] was determined as 78.3%.
For `O=C(NCC1CCOCC1)c1cnc(Nc2ccc(Cl)cc2Cl)nc1C(F)(F)F`, in experiment [1], the inhibition came to -5.57%.
The same measure, in the same setting: then `C[C@@H](C(=O)O)c1ccc(-c2ccccc2)c(F)c1`, with 0.12%; and `O=C(O)CNC(=O)c1ccccc1I`, with 36.6%; and `CC(C)(C)C(=O)NCCCC(=O)O`, with 0.18%.
On the same count and under the same terms, then `CCC1=C[C@@H]2CN3CCc4c([nH]c5ccccc45)[C@@](C(=O)OC)(C2)[C@@H]13`, with 2.61%; and `O=C(Nc1ccc(S(=O)(=O)Nc2ccccc2Cl)c(Cl)c1)c1ccccn1`, with 50.8%.
Still for that read-out and setting: then `COc1cc2c(cc1OC(C)C)[C@H](c1ccc(Cl)cc1)N(c1ccc(N(C)C[C@H]3CC[C@H](N4CCN(C)C(=O)C4)CC3)cc1)C(=O)C2`, with 17.5%.
`CCCCCCOc1nsnc1C1=CCCN(C)C1`: the inhibition in experiment [1] turned out to be 21.1%.
On the same count and under the same terms, next, `O=C(OCCO)c1ccccc1O`: 5.24%.
On to NYSTATIN, CHEMBL5465559, for which the inhibition in experiment [2] amounted to 30.5%.
Take `O=C(O)C1CCC(c2cc3cccnc3c(-c3cccc(F)c3)n2)CC1` (stereo not drawn): the inhibition in experiment [1] came to -5.88%.
On the same count and under the same terms, next, `Cc1cc(C)cc(NC(=O)Cc2ccc(OC(C)(C)C(=O)O)cc2)c1`: -3.44%; `Cc1ccc(C)c(C(O)CNC(C)C)c1` (stereo not drawn): 7.8%.
On the same count and under the same terms, next, `CC(=O)OC[C@H]1O[C@@](COC(C)=O)(O[C@H]2O[C@H](COC(C)=O)[C@@H](OC(C)=O)[C@H](OC(C)=O)[C@H]2OC(C)=O)[C@@H](OC(C)=O)[C@@H]1OC(C)=O`: 102%.
For `CC(C)c1cc(C(C)C)c(-c2csc(N(CCN(C)C)Cc3cccnc3)n2)c(C(C)C)c1`, the inhibition in experiment [1] is 1.94%.
Take `Cc1cccc(C(=O)O)c1O`: the inhibition in experiment [1] is 35.8%.
On the same count and under the same terms, then `O=C(Nc1ccc(C(F)(F)F)cn1)N1CCN(c2ncccc2C(F)(F)F)CC1`, with -6.44%.

As usually defined, the inhibition is the change of the read-out against control, counted positive when it falls.
